In all, about 320,000 compounds went through this assay and about 22,000 (6.9%) were called active. A call without a number means that no potency is given here. Another 27% or so got no clear call; they are omitted. The sample holds actives, similar compounds and a random draw of the others, so the mix is not that of the screen. Calls follow the shape of the dose curve; as a rule, active = well fitted inhibition curve with a large enough effect; inconclusive = small, poorly fitted or top-dose-only effect, or another doubt; inactive = no such curve, though single readings can be large or run the other way.
assay: Primary qHTS for delayed death inhibitors of the malarial parasite plastid, 96 hour incubation; details: P. falciparum luciferase reporter growth; series mostly up to 28.7 µM
How it was run: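 P. falciparum expressing integrated firefly luciferase, in erythrocytes at 2% hematocrit, 0.05% parasitemia, incubated with compounds 96 h at 37 C, 5% CO2. Growth inhibition read as loss of luminescence; two-generation exposure targets delayed-death apicoplast inhibitors.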
Potency is read from the fitted curve at half-maximal effect.

SMILES	Potency
O=C(CC1SC(N2CCCC2)=NC1=O)Nc1ccc(C(=O)NCCc2ccc(F)cc2)cc1 (centres undefined)	10.4 µM (active)
O=C(N/N=C/c1coc2ccccc2c1=O)c1cc2ccccc2o1	inactive
Cc1ccc(OCc2n[nH]c(=S)n2-c2ccccc2)cc1	inactive
Cc1ccc(-c2noc(C3CCCN(C(=O)c4cccc(Cl)c4)C3)n2)o1 (centres undefined)	inactive
CC(=O)c1ccc(S(=O)(=O)N2CCN(C(=O)/C=C/c3ccc4ccccc4n3)CC2)cc1	5.22 µM (active)
COc1ccc(CCn2c(-c3ccco3)nc3nc4ccccc4nc32)cc1OC	inactive
Cc1occc(=O)c1OCc1c(Cl)cccc1Cl	inactive
CCCn1nnc2sc3c(c2c1=O)CCC(C)C3 (centres undefined)	11.7 µM (active)
CCc1noc(C)c1C(=O)Nc1nc(-c2ccccc2)cs1	inactive
COc1ccccc1CCCNC(=O)C1CCC(=O)N(CCN2CCOCC2)C1 (centres undefined)	inactive
Cc1ccc2oc(=O)c3cnn(CC(=O)N4CCCCCC4)c3c2c1	9.28 µM (active)
COCCOCCn1cnc2ccccc21	inactive
Cc1cc(=O)n2nc(N3CCC(C(=O)Nc4c(F)c(F)c(F)c(F)c4F)CC3)sc2n1	4.15 µM (active)
Cc1ccc(S(=O)(=O)NCC2CCC(C(=O)N3CCOCC3)CC2)cc1 (centres undefined)	inactive
S=C(NCCCc1ccccc1)Nc1ccc(Br)cc1	inactive
CCC(=O)Nc1nnc(S(=O)(=O)N2CCCc3ccccc32)s1	inactive
COc1ccc(Cc2nnc(SCC(=O)Nc3ccc(C)c(C)c3)o2)cc1OC	inactive
CC(C)c1ccc(S(=O)(=O)N2CCC3(CC2)OCCO3)cc1	inactive
CSc1ccccc1NC(=O)COC(=O)CCCOc1ccc(C)cc1	inactive
CCOc1cc(C(=O)O)ccc1OCCOc1ccccc1	inactive
COc1cccc(N2CC(NS(=O)(=O)c3ccc(Cl)cc3)CC2=O)c1 (centres undefined)	inactive
O=C(OCc1ccccc1)c1ccc(O)cc1	inactive

SMILES	Potency
CCCCCOC(=O)NCCOC(=O)Nc1ccc(C(=O)OCC)cc1	11.7 µM (active)
c1ccc2c(c1)CCc1snnc1-2	inactive
Cc1cc(=O)n2nc(N3CCCC3C(=O)NCCCN3CC(C)CC(C)C3)sc2n1 (centres undefined)	inactive
O=C(Cc1ccsc1)N1CCN(S(=O)(=O)c2cc(C(F)(F)F)cc(C(F)(F)F)c2)CC1	inactive
CCCN(C(=O)c1nc2nccc(C)n2n1)c1c(N)n(Cc2ccccc2)c(=O)[nH]c1=O	inactive
CCn1c(CC(=O)Nc2ccc(C)cc2)nnc1SCC(=O)Nc1nc(C)cs1	inactive
N#Cc1ccsc1NC(=O)CN1CCCCC1	inactive
CCn1cc(CN2CCC(C(=O)Nc3cccc(-c4cccc(Cl)c4)c3)CC2)c(C)n1	inactive
COc1cc(CN2CCCC(C(=O)c3ccc(SC)cc3)C2)cc(Cl)c1O (centres undefined)	inactive
CC(C)(C)C(=O)COC(=O)c1cc(S(=O)(=O)N2CCCCC2)ccc1N1CCOCC1	inactive
CCCCCCCNC(=O)C1(CC2CC(c3cccc(Br)c3)=NO2)CCN(C(=O)c2cc(OCC)c(OCC)c(OCC)c2)CC1 (centres undefined)	0.329 µM (active)
CC(=O)Nc1cccc(C(=O)OCC(=O)NCc2cc(C)c(O)c(C)c2)c1	inactive
COc1ccc(N(CC(=O)N2CCCCCC2)S(=O)(=O)c2ccccc2)cc1	inactive
CC(/C=N/NC(=O)c1cc(-c2ccc3ccccc3c2)n[nH]1)=C\c1ccco1	inactive
Cc1ccccc1NC(=O)Cn1c(=O)n(CC2CCCO2)c(=O)c2ccccc21 (centres undefined)	2.33 µM (active)
Cc1ccc(S(=O)(=O)Nc2nc(N)n(-c3ccccc3)n2)cc1	inactive
CCOC(=O)c1c(NC(=O)c2cccs2)sc(C)c1C	inactive
COc1cccc(C(=O)OCc2cc(=O)oc3c(C)c(C)ccc23)c1OC	inactive
COc1ccc(C(=O)N2CCCCC2C(=O)Nc2ccc(-n3nc(C)cc3C)cc2)o1 (centres undefined)	10.4 µM (active)
CN(C)CCCN=Cc1c(O)n(Cc2ccco2)c(=O)[nH]c1=O	inactive
CCOc1ccc2[nH]c(C(=O)N/N=C/c3cccc(OC)c3OC)cc2c1	inactive
Cc1cccc(NC(=O)c2cccc(C(=O)Nc3cccc(C)c3C)n2)c1C	inactive

SMILES	Potency
COc1ccc(C2CC(c3cccs3)=Nc3ccccc3S2)cc1OC (centres undefined)	inactive
COC(=O)C1=C(O)/C(=C/c2ccc(OCC(=O)Nc3ccccc3)cc2)N=C1C	inactive
CC(C)CN(C(=O)Cn1c(=O)cnc2ccccc21)C1CCS(=O)(=O)C1 (centres undefined)	inactive
Cc1ccc(C(=O)CSc2ccccc2C(=O)O)cc1	inactive
Cc1c(Cl)cccc1NC(=O)NCCCN1CCCC1=O	inactive
CCOC(=O)C1CCN(C(=O)Cn2nc(C)c3c(C)n(-c4ccccc4)nc3c2=O)CC1	inactive
CCCCNC(=O)c1ccc(-n2c(=S)[nH]c3ccccc3c2=O)cc1	inactive
CCOC(=O)c1c(NC(=O)CSc2nnc(CNc3ccc(C)cc3C)o2)sc(C)c1C	8.28 µM (active)
COc1ccc(NC(=O)c2cnc(NS(=O)(=O)c3ccccc3)nc2)cc1	inactive
O=C(CCN1C(=O)[C@H]2CC=CC[C@H]2C1=O)NCc1nc(-c2ccccc2)no1	inactive
CC(Sc1nncs1)C(=O)NCc1ccc2c(c1)OCO2 (centres undefined)	13.1 µM (active)
CC(=O)Nc1cccc(Nc2nc(-c3cccs3)nc3ccccc23)c1	9.28 µM (active)
CCOc1ccc(C(=O)Nc2ccc(S(=O)(=O)Nc3cc(C)on3)cc2)cc1	2.94 µM (active)
COc1ccc(/C=C(\C#N)C(=O)OCC(=O)N(C)C2CCS(=O)(=O)C2)cc1 (centres undefined)	inactive
COc1ccccc1N1CCN(CC(=O)NC(=O)NCc2ccco2)CC1	inactive
NC(=O)N/N=C\c1cccs1	inactive
O=C(CCS(=O)(=O)c1ccccc1)NC1CCCC1	inactive
O=C(COC(=O)/C=C/c1cn(-c2ccccc2)nc1-c1cccnc1)Nc1ccc(Cl)cc1Cl	inactive
COc1ccc(-c2n[nH]c3c2CN(C(=O)c2ccc(F)cc2)CC3)cc1	inactive
CCOC(=O)c1cc(=O)c2ccc(OCc3ccccc3)cc2o1	inactive
